Active and inactive are the calls of the source. How the calls were made is not given here.
biological target: Pantothenate synthetase (Mycobacterium tuberculosis (strain ATCC 25618 / H37Rv)) (UniProt P9WIL5); assay: Coupled enzyme confirmation of inhibitors against recombinant Mtb PanC (AID 375); details: coupled enzyme assay; at 10 µM, active compounds read high;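 further: 0% = full reaction with vehicle and 100% = no enzyme background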
Sequence (P9WIL5 whole entry, looked up): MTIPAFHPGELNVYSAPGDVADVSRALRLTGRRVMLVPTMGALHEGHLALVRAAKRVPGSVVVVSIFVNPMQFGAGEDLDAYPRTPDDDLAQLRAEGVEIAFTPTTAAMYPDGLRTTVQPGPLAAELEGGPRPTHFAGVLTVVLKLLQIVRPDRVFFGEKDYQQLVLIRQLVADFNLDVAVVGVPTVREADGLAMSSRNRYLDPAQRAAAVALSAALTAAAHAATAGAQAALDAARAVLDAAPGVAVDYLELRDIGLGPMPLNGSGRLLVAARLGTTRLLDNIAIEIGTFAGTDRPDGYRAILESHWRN

| SMILES | inhibition |
| --- | --- |
| CCn1cc(C(=O)OCC(=O)OC2CC(C)CCC2C(C)C)c(=O)c2ccc(C)nc21 (stereo not given) | 5% (inactive) |
| C#CCN(C)Cc1ccccc1 | 3% (inactive) |
| O=C(NCc1ccco1)C1CC(=O)N(c2ccc(F)cc2)C1 (stereo not given) | 4% (inactive) |
| COC(=O)c1cccc(NC(=O)C2COc3ccccc3O2)c1C (stereo not given) | 0% (inactive) |
| CC1(C)CNC(=O)c2sc(N3CCOCC3)nc2C1 | 0% (inactive) |
| O=C(CSCCSCC(=O)c1ccco1)c1ccco1 | 0% (inactive) |
| CC(=O)N1CCN(Cc2ccc(Br)s2)CC1 | 0% (inactive) |
| COc1cc(-c2nc(S(=O)(=O)c3ccc(C)cc3)c(N(C)C)o2)cc(OC)c1OC | 3% (inactive) |
| COc1ccccc1-n1c(=O)c2c3c(sc2n2c(SC(C)C)nnc12)CCC3 | 1% (inactive) |
| c1ccc2c(c1)Cn1c-2nc2ccccc21 | 0% (inactive) |
| COc1ccc(-c2nnn(CC(=O)c3ccc4c(c3)OCCO4)n2)cc1OC | 0% (inactive) |
| O=C(c1ccco1)N1CCN(S(=O)(=O)c2ccc(C3CCCCC3)cc2)CC1 | 3% (inactive) |
| CCOc1ccc2[nH]c(=O)c(C(c3nnnn3Cc3ccco3)N3CCC(C)CC3)cc2c1 (stereo not given) | 0% (inactive) |
| CCN1C(=O)C2(C(C#N)=C(N)Oc3n[nH]c(C(C)C)c32)c2ccccc21 (stereo not given) | 1% (inactive) |
| CCOC(=O)c1ccc2nc(C)c3c(c2c1)OC(C)C3 (stereo not given) | 0% (inactive) |
| CC(=O)Nc1nnc(SCC(=O)NCC2CCCO2)s1 (stereo not given) | 0% (inactive) |
| COc1ccc(C2C(C(=O)c3sc(C)nc3C)=C(O)C(=O)N2CCN2CCOCC2)cc1 (stereo not given) | 0% (inactive) |
| CCn1ncc(C2=NOC(C(=O)NCc3ccc(Cl)cc3)C2)c1C (stereo not given) | 0% (inactive) |
| COc1ccc2cnn(-c3ccccc3C)c(=O)c2c1OC | 3% (inactive) |
| CCS(=O)(=O)N1CCC(C(=O)NCCc2ccc(C)cc2)CC1 | 0% (inactive) |

| SMILES | inhibition |
| --- | --- |
| COc1ccc(S(=O)(=O)Nc2ccccc2OC)cc1C | 2% (inactive) |
| CCCc1cc(=O)oc2cc(C)cc(OC(=O)c3ccco3)c12 | 0% (inactive) |
| Cc1nc(SCC(=O)NCc2ccco2)c2c(C)c(C)sc2n1 | 5% (inactive) |
| O=C(NCC1COc2ccccc2O1)c1ccccc1 (stereo not given) | 2% (inactive) |
| O=C(c1ccco1)N1CCN(C(=O)c2sccc2-c2ccccc2)CC1 | 0% (inactive) |
| Cc1nc2ccc(S(=O)(=O)NC(C(=O)NCc3cccs3)C(C)C)cc2s1 (stereo not given) | 0% (inactive) |
| Cc1nc(C)c(C(=O)C2=C(O)C(=O)N(CCN3CCOCC3)C2c2ccco2)s1 (stereo not given) | 9% (inactive) |
| C[C@]12CCC(=O)C=C1CC[C@@H]1[C@@H]2CC[C@@]2(C)[C@H]1CC[C@]2(O)C(=O)CO | 0% (inactive) |
| COc1ccc(-c2cc(C(=O)NCc3ccc(Cl)cc3)no2)cc1OC | 0% (inactive) |
| C=CCn1c(SCc2cc(=O)n3ccsc3n2)nnc1C1CCCCC1 | 0% (inactive) |
| Cc1cc2nc(C3CCN(CC4COc5ccccc5O4)CC3)[nH]c2cc1C (stereo not given) | 6% (inactive) |
| CC(=O)NC(Cc1c[nH]c2ccccc12)C(=O)OCC(=O)Nc1cc(C)on1 (stereo not given) | 0% (inactive) |
| O=C(O)CCCNS(=O)(=O)c1ccc(NCc2ccccc2)c(C(=O)O)c1 | 0% (inactive) |
| CC(Oc1ccc(Br)cc1)C(=O)N1CCc2ccccc21 (stereo not given) | 0% (inactive) |
| Cc1ccccc1-c1nc2ccccc2c(=O)n1C1CCS(=O)(=O)C1 (stereo not given) | 0% (inactive) |
| COc1ccccc1OCCNC(=O)c1cccs1 | 0% (inactive) |
| CCOC(=O)c1c(-c2ccc(C)o2)csc1NC(=O)CN1CCN(CC)CC1 | 0% (inactive) |
| COc1ccccc1NC(=O)C(C)NS(=O)(=O)c1ccc(F)cc1 (stereo not given) | 0% (inactive) |
| Cn1c(SC/C=C/c2ccccc2)nnc1-c1cnccn1 | 1% (inactive) |
| CCOC(=O)c1[nH]c(=O)c2ccccc2c1O | 0% (inactive) |
